High-throughput results (PubChem)
The list is not random: actives were taken first. Their share in the collection is about 11%.
Vaccinia Venus – vaccinia inhibition (Venus reporter); Vaccinia virus Venus reporter expression, fluorescence; 0.46% of 330,000 active; Potency, µM (titrated, usually from 36.5 µM), without a hit: at the highest dose activity change, negative = inhibition, actives largely listed as inhibitors; AID 720580; calls by dose curve; tested in A549 cells; also: % is scaled to controls: 0 for no effect and ±100 for the full control effect; nearly all actives have a fitted effect of over 30% in size
Vaccinia mCherry – vaccinia inhibition (mCherry reporter); Vaccinia virus mCherry reporter infection, fluorescence; Potency, µM (series often up to 36.5 µM), without a hit: at the highest dose activity change, negative = inhibition, most hits filed as inhibitors; 0.63% of 310,000 active; calls by dose curve; tested in A549 cells; also: % is scaled to controls: 0 for no effect and ±100 for the full control effect; nearly all actives have a fitted effect of over 35% in size
NS1 function inh – influenza NS1 inhibition; AID 2326; Potency, µM (titrated, usually from 46.1 µM), without a hit: at the highest dose activity, positive = more growth; 0.4% of 270,000 active; calls by dose curve; also: actives are rising curves; nearly all actives have a fitted effect of over 50% in size
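S. cerevisiae expressing influenza A NS1, grown in glucose, washed, then diluted 1:100 into pH 6.0 -URA galactose medium with 23 nl compound. Growth recovery read as OD600; NS1-free strain serves as control.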
Pf growth 96h – P. falciparum growth inhibition at 96 hour, primary screen for plastid delayed-death inhibitors; P. falciparum luciferase reporter growth, 96 h; Potency, µM (series often up to 28.7 µM), for inactives: at the highest dose activity change, negative = inhibition, actives largely listed as inhibitors; 6.9% of 320,000 active; AID 504834; also: % is scaled to controls: 0 for no effect and ±100 for the full control effect
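Parasite growth measured via integrated firefly luciferase reporter in P. falciparum. Infected erythrocytes at 2% hematocrit, 0.05% parasitemia final were treated 96 hours at 37 C under 5% CO2, and luminescence was read.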
HCV inh – inhibitors of hepatitis C virus infection; Huh7.5.1 HCVcc-Cre infection, luciferase reporter, 44 h; Potency, µM (series often up to 41.8 µM), inactives show top-dose activity change, negative = inhibition, most hits filed as inhibitors; 3.4% of 340,000 active; also: % is scaled to controls: 0 for no effect and ±100 for the full control effect
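Luciferase read-out (15 sec integration) after a 15 min room-temperature substrate step quantifies HCVcc-Cre infection. Cells, 1,000 per well, had compound added 4 h post-plating, then virus at ~0.5 moi, and were cultured 44 h.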
Pf growth 48h – inhibits P. falciparum growth in the first generation, 48 h. P. falciparum luciferase growth in erythrocytes, 48 h. Potency, µM (series often up to 28.7 µM), for the others: top-dose activity change, negative = inhibition, hits mostly inhibitors. 5.9% of 310,000 active; also: % is scaled to controls: 0 for no effect and ±100 for the full control effect
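First compound was added to culture medium, then infected red cells at 0.1% parasitemia and 2% hematocrit (final). After incubation at 37 C under 5% CO2, luciferase detection reagent was dispensed and light output recorded.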
HCV inh confirm – HCV inhibition, cherry-pick confirmation. shares compounds with HCV inh. HCVcc-Cre infectious virus cell assay, luciferase, inhibition. Potency, µM (titrated, usually from 41.8 µM), for inactives: at the highest dose activity, negative = inhibition, hits mostly inhibitors. 78% of 640 active. AID 720575; also: nearly all actives have a fitted effect of over 80% in size
HCV cytotox – host cell cytotoxicity counter-screen for HCV inhibitors. shares compounds with HCV inh. HCV host cell line cytotoxicity counterscreen. Potency, µM (series often up to 41.8 µM), without a hit: top-dose activity change, negative = cytotoxicity, hits mostly inhibitors. 22% of 640 active;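 also: 44 h compound exposure; % is scaled to controls: 0 for no effect and ±100 for the full control effect; nearly all actives have a fitted effect of over 55% in size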
* marks the source's active call; other numbers are inactive results; i = inactive; ? = inconclusive; · = no result given; [ ] = dose if it differs, or a comment. Unless noted, calls follow the shape of the dose curve; as a rule, active = well fitted curve in the direction sought with a large enough effect; inconclusive = small, poorly fitted or top-dose-only effect, or another doubt; inactive = no such curve, though single readings can be large; an effect the other way counts as inactive or inconclusive. Potency is read from the fitted curve at half-maximal effect.

SMILES	Vaccinia Venus	Vaccinia mCherry	NS1 function inh	Pf growth 96h	HCV inh	Pf growth 48h	HCV inh confirm	HCV cytotox
COc1cc(/C=C/C(=O)NC2CCCCC2)cc(OC)c1OC	-2.9%	-8.7%	5.4%	?	?	-14.9%	?	25.4%
CC(C)(C)OC(=O)COc1cc(O)c2c(=O)cc(-c3ccccc3)oc2c1	·	·	3.6%	?	?	?	28µM*	-28.6%
CC(C)(C)C1C/C(=C/c2ccccn2)C(=O)/C(=C/c2ccccn2)C1 (stereo unspecified)	?	?	·	-20.8%	0.891µM*	2.08µM*	0.995µM*	1.41µM*
CCCCC(=O)Nc1ccc(NC(=O)c2ccc3c(c2)OCO3)cc1OC	·	·	-17.5%	?	2.51µM*	49.7%	?	17.9%
CN=c1sc2c(n1C)C(=O)c1ccccc1C2=O	3.98µM*	2.82µM*	·	·	?	·	31.5µM*	28µM*
Cc1c(C(=O)Nc2cccc([N+](=O)[O-])c2)csc1-c1ccccc1	-10.1%	i	15.4%	-41.4%	7.08µM*	112.1%	11.2µM*	?
O=C(O)CC1=C(Nc2ccccc2)C(=O)N(c2ccccc2)C1c1ccc(F)cc1 (stereo unspecified)	·	·	20.1%	85.2%	9.4%	88.2%	·	·
c1ccc(CCNC2=NCCS2)cc1	-1.6%	-4.5%	3.3%	?	-1.1%	-3.4%	·	·
Nc1nc(F)nc2c1ncn2[C@@H]1O[C@H](CO)[C@@H](O)[C@H]1O	1.12µM*	1µM*	·	?	0.794µM*	-12.5%	1.99µM*	6.28µM*
CCCCC(CC)COC(=O)/C=C/c1ccc(OC)cc1 (stereo unspecified)	·	·	·	2.5%	·	5.1%	·	·
C=CCn1c(-c2cccs2)nc2ccccc21	-20.3%	·	-32.2%	4.3%	?	9.4%	-28.0%	-35.1%
Cn1c(SCC(=O)N2CCCc3ccccc32)nnc1-c1ccco1	-6.8%	-12.3%	1.0%	1.9%	?	-1.4%	·	·
Cn1c(=O)[nH]c(=O)c2c1nc(CN1CCOCC1)n2Cc1ccc(F)cc1	-2.4%	12.6%	-1.2%	63.7%	5.5%	7.4%	·	·
N#CC1=C(SCc2ccccc2Cl)NC(=O)C(C(N)=O)C1 (stereo unspecified)	-5.4%	i	-11.9%	-13.7%	1.0%	-0.4%	·	·
COc1ccc(NC(=O)NS(=O)(=O)c2ccc(C)cc2)cn1	2.5%	-13.6%	-3.6%	40.6%	9.3%	-3.2%	·	·
Cc1cc(C)c2cc(C(=O)N3CCc4ccccc4C3)[nH]c2c1	-28.5%	?	-8.3%	-19.4%	?	-13.4%	?	-32.6%
CC1CN(C)C(C)CC1OC(=O)C(c1ccccc1)c1ccccc1 (stereo unspecified)	·	·	·	·	?	·	25µM*	-21.8%
CC(C)(C)c1ccc(N2C(=O)Cc3c2nc(N)c(C#N)c3N)cc1	·	·	-1.5%	·	-26.8%	36.7%	·	·
Cc1cc(C)cc(NC(=O)c2nnn(Cc3cc(C)ccc3C)c2N)c1	-17.1%	-19.2%	-17.9%	10.4µM*	?	?	11.2µM*	23.4%
Cc1cccc(Cn2c(NCCO)nc3c2c(=O)n(C)c(=O)n3C)c1	?	?	-6.6%	1.8%	1.78µM*	·	3.96µM*	2.5µM*
O=S(=O)(c1ccc2c(c1)OCCO2)N1CCN(c2nc(-c3cccnc3)nc3ccccc23)CC1	·	·	4.1%	?	·	?	·	·
O=C1S/C(=C/c2ccc(N3CCOCC3)o2)C(=O)N1Cc1c(F)cccc1Cl	·	·	-1.4%	·	?	5.4%	12.5µM*	11.2%
COc1cc(-c2nc(-c3ccc4c(c3)-c3ccccc3S4(=O)=O)c(-c3ccccc3)[nH]2)cc(OC)c1OC	-28.1%	-7.7%[1.46 µM]	28.0%	2.4%	2µM*	1.85µM*	1.99µM*	?
COc1ccc(OC)c(NC(=O)c2ccccc2SC)c1	·	·	-54.4%	·	8.91µM*	7.2%	?	-13.0%
CCOC(=O)c1cc2c(ccc3nc(C)c(C)c32)[nH]c1C	·	·	-0.8%	-2.9%	3.16µM*	?	12.5µM*	20.2%
